From PubChem BioAssay (NCATS)
Records with an inconclusive call do not appear. The source made the active and inactive calls. The call rests on the fitted dose curve; in most records, active means well fitted curve in the direction sought with a large enough effect; inconclusive means small, poorly fitted or top-dose-only effect, or another doubt; inactive means no such curve, though single readings can be large; an effect the other way counts as inactive or inconclusive.

Legend:
[1] = target: Glutathione peroxidase 1 (Homo sapiens) (UniProt P07203); assay: Primary qHTS Assay for Inhibitors of Recombinant Selenoprotein Glutathione Peroxidase 1 (GPX1) (AID 1845191); conditions: recombinant GPX1, GR-coupled NADPH fluorescence, 15 min; series mostly up to 48.8 µM; further: nearly all actives have a fitted effect of over 65% in size
Summary of the method: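 GR-coupled readout: NADPH consumption tracked by fluorescence, ex 340/em 450 nm, at t=0 and after 15 min at RT. Final mix 10 nM GPX1, 1 mM GSH, 0.5 mM CHP, 0.5 mM NADPH, 100 nM GR, 0.01% BSA, following 30 min enzyme–compound preincubation.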

[2] = target: Phospholipid hydroperoxide glutathione peroxidase GPX4 (Homo sapiens) (UniProt P36969); assay: Primary qHTS Assay for Inhibitors of Recombinant Selenoprotein Glutathione Peroxidase 4 (GPX4) (AID 1845192); conditions: recombinant GPX4, GR-coupled NADPH fluorescence, 15 min; series mostly up to 50 µM; further: nearly all actives have a fitted effect of over 65% in size
Summary of the method: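 Steps: GPX4 plus compound, 30 min RT; add GR/GSH/NADPH master mix; start with cumene hydroperoxide; read 340/450 nm fluorescence at 0 and 15 min. Finals were 200 nM GPX4, 1 mM GSH, 0.5 mM CHP, 0.5 mM NADPH, 100 nM GR.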

[3] = target: Luciferin 4-monooxygenase (Photinus pyralis) (UniProt P08659); assay: Primary firefly luciferase (FLuc) qHTS assay for identification of artifact compounds. (AID 1845220); conditions: purified firefly luciferase, luminescence, 5 min; series mostly up to 54.1 µM; further: nearly all actives have a fitted effect of over 60% in size
Summary of the method: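 Enzymatic FLuc inhibition assay: compounds pre-exposed to luciferin/ATP (10 uM each) for 15 min, then purified P. pyralis enzyme at 10 nM added. Read-out: luminescence at 5 min.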

[4] = Primary fluorescence-based thiol-reactive (MSTI) qHTS assay for identification of artifact compounds. (AID 1845221); conditions: MSTI thiol-reactivity probe, 1 h; series mostly up to 53.8 µM;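 further: thiol-reactive compounds lower the probe fluorescence signal; nearly all actives have a fitted effect of over 65% in size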
Summary of the method: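 A multi-concentration qHTS design tested compounds against 4 uM MSTI, pH 7.4 phosphate-buffered saline. Plates were protected from light for 1 h at room temperature before imaging fluorescence.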

[5] = tested on: Nanoluciferase (engineered Oplophorus gracilirostris luciferase); assay: Primary Nanoluciferase (NLuc) qHTS assay for identification of artifact compounds. (AID 1845222); conditions: NLuc-conditioned medium, Nano-Glo luminescence, 5 min; series mostly up to 54.1 µM;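 further: NLuc secreted into diluted conditioned medium of S16 cells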
Summary of the method: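 S16 cell supernatant NLuc, 1:55; cpds qHTS; 15 min RT dark; Nano-Glo substrate 1:100, 5 min; luminescence; Hill fit of % inhibition.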

Measured: Potency

Glutathione peroxidase 1 (Homo sapiens), sequence (P07203 whole entry, looked up): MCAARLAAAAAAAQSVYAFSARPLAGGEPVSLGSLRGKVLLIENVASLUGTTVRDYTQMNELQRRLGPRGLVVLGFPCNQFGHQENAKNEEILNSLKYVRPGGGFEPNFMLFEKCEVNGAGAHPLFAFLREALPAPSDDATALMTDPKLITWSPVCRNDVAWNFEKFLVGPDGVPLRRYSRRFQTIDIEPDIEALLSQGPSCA
Phospholipid hydroperoxide glutathione peroxidase GPX4 (Homo sapiens), sequence (P36969 whole entry, looked up): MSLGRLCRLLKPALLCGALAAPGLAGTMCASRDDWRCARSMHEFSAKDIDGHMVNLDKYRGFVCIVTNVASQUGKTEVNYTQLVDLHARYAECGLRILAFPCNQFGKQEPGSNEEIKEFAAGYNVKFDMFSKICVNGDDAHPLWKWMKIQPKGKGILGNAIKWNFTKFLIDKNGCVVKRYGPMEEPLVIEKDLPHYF

CN(C)CCc1c[nH]c2ccc(CN3CCN(C)S3(=O)=O)cc12
inactive: all assays above

CC(=O)O[C@H]1C[C@@H](OC(C)=O)C(C)(C)C2C[C@@H](O)[C@]3(C)C(CC[C@@]4(C)[C@H](C5=CC(=O)OC5O)C[C@H]5O[C@]543)[C@]21C (stereo partly drawn)
inactive: [1] | [3] | [5]

CC1C/C=C/C(O)C(O)CC/C=C/c2cc(O)cc(O)c2C(=O)O1 (stereo not drawn)
not listed: [4]
inactive: all other assays above

COCC1OC(=O)c2coc3c2C1(C)C1=C(C3=O)C2CCC(=O)C2(C)CC1O (stereo not drawn)
not listed: [4]
inactive: all other assays above

COC1CC(=O)C23C(=O)NC(CC(C)C)C2C(C)=C(C)C(OO)C3/C=C(\C)CCC(O)C1O (stereo not drawn)
not listed: [4]
inactive: all other assays above

C[C@]12CC[C@H]3[C@@H]([C@H](O)CC4=CC(=O)CC[C@@]43C)[C@@H]1CC[C@@H]2O
not listed: [2]
inactive: all other assays above

CC(CCc1ccc(O)cc1)O[C@@H]1O[C@H](CO[C@H]2OC[C@](O)(CO)[C@H]2O)[C@@H](O)[C@H](O)[C@H]1O (stereo partly drawn)
inactive: all assays above

COC1CC(O[C@H]2CC[C@]3(C=O)C4CC[C@]5(C)[C@@H](C6=CC(=O)OC6)CC[C@]5(O)[C@@H]4CC[C@]3(O)C2)OC(C)C1O[C@@H]1O[C@H](CO)[C@@H](O)[C@H](O)[C@H]1O (stereo partly drawn)
inactive: all assays above

N#CC(OC1OC(COC2OC(CO)C(O)C(O)C2O)C(O)C(O)C1O)c1ccccc1 (stereo not drawn)
not listed: [1]
inactive: all other assays above
